In general, AC50 refers to the concentration giving half of the maximal activity seen.

Here are results for six molecules from PubChem BioAssay (EPA / NIEHS).

Results filed as inconclusive are left out. The source made the active and inactive calls. The calls were made as follows: active = hit-call score of the fitted dose curve at least 0.9, where 1 is the maximum; inconclusive = response in the unintended direction; inactive = score below 0.9.

Sequence of human NIMA (Never In Mitosis Gene A)-Related Kinase 2 (NEK2), NEK2 (gene 4751) (P51955 whole entry, looked up): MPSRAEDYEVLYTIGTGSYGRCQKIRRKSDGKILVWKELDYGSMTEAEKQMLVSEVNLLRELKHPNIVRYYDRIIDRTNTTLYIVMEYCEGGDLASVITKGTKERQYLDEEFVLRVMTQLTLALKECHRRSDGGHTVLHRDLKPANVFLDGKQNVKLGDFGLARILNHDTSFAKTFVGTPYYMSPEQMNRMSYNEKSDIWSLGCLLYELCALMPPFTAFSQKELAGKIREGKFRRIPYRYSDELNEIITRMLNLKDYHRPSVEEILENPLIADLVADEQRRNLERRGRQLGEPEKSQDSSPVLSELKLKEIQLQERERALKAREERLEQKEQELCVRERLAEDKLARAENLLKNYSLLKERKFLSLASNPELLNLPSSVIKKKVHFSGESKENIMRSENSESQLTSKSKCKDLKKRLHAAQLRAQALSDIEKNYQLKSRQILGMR
Sequence of human MET Proto-Oncogene, Receptor Tyrosine Kinase (MET), MET (gene 4233) (P08581 whole entry, looked up): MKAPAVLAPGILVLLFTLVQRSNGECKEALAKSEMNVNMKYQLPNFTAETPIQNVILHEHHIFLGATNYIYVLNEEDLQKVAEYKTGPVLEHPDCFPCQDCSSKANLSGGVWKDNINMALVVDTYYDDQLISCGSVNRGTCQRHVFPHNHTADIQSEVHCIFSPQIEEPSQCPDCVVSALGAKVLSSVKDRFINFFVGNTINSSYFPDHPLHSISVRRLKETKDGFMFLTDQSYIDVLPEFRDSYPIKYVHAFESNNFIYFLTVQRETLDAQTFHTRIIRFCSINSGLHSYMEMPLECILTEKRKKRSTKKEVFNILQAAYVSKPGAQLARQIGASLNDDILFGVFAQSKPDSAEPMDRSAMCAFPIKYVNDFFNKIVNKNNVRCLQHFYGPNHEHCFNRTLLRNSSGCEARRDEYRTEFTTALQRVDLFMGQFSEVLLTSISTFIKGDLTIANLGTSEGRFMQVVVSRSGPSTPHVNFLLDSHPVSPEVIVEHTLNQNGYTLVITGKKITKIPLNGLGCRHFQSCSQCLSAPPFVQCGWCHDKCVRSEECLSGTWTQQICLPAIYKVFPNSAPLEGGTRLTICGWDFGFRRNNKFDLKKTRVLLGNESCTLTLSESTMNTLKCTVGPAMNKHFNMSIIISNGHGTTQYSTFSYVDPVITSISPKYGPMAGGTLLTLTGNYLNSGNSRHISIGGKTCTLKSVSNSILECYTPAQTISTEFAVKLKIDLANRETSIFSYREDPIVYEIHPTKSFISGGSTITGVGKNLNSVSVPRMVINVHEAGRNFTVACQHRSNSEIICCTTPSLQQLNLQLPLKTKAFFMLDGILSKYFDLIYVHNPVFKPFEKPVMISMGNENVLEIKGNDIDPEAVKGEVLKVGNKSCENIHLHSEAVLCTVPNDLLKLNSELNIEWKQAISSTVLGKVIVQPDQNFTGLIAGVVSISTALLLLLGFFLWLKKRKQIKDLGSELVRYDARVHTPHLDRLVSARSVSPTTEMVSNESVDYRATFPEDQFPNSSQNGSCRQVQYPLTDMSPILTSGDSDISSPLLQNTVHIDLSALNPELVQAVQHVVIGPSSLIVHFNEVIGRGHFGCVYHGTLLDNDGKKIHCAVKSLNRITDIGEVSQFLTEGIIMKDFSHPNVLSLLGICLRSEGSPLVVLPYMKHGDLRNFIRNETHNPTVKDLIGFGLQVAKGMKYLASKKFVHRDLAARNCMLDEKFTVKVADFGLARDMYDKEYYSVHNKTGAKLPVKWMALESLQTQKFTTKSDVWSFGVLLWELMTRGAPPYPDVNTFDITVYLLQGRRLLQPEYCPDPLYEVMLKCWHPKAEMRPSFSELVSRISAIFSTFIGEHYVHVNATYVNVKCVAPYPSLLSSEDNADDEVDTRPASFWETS
Sequence of human Mitogen- and Stress-activated Protein Kinase-1 (Msk1), RPS6KA5 (gene 9252) (O75582 whole entry, looked up): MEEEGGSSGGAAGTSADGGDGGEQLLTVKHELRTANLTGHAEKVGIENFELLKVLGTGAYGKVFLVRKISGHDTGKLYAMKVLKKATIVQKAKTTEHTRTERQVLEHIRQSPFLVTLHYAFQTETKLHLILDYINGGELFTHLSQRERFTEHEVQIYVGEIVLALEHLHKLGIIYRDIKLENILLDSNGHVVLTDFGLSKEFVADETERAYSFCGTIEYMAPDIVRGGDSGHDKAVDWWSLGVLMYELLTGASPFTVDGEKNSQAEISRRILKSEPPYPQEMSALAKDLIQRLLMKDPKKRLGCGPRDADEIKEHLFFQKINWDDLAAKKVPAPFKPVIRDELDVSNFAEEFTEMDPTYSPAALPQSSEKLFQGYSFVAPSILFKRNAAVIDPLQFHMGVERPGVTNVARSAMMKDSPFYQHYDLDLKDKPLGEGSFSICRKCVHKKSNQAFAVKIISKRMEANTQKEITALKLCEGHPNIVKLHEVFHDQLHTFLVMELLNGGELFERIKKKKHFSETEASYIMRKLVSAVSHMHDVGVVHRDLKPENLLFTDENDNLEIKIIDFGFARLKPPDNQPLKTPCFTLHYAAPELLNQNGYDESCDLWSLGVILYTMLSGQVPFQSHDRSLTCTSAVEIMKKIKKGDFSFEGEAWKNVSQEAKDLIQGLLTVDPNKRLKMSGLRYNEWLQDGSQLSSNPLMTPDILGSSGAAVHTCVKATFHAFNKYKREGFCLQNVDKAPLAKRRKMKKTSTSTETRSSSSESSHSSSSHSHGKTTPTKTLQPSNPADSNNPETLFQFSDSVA

The target of the first assay is human MET Proto-Oncogene, Receptor Tyrosine Kinase (MET), MET (gene 4233) (UniProt P08581). The assay can be described thus: NVS_ENZ_hMet: NovaScreen (NVS) Enzymatic Assay for human MET Proto-Oncogene, Receptor Tyrosine Kinase (MET) (AID 2283180). An outline of the steps:
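Cell-free MET kinase assay using recombinant protein and fluorescent substrate, with mobility-shift separation; read 1 h after dosing. Primary duplicate at 25 uM; actives in singleton concentration-response to 50 uM maximum. Signal loss versus DMSO.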
With `CC(C)O.CC(C)O.OCCN(CCO)CCO.OCCN(CCO)CCO.[Ti]`, the AC50 is 25 µM (active).

With `N#Cc1cccnc1`, the molecule was called inactive.

For the molecule `CCCCCCCCCCCCOS(=O)(=O)O`, the AC50 is 25.4 µM (active).

Consider `CCCCCCCCCCCCc1cccc(S(=O)(=O)O)c1`, for which the concentration at half-maximal activity (AC50) was 17.8 µM (active).

In the case of `O=C(N[C@H]1CN2CCC1CC2)c1ccc2c(c1)OCCO2`, the result was inactive.

Turning to `Clc1cccc(Cl)c1Cl`, the result was inactive.

A further assay concerns the target human Mitogen- and Stress-activated Protein Kinase-1 (Msk1), RPS6KA5 (gene 9252) (UniProt O75582). The assay can be described thus: NVS_ENZ_hMsk1: NovaScreen (NVS) Enzymatic Assay for human Mitogen- and Stress-activated Protein Kinase-1 (Msk1) (AID 2283187). An outline of the steps:
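Recombinant kinase with fluorescent substrate; product separated by electrophoretic mobility shift, read 1 h after dosing. Screened in duplicate at 25 uM; hits (e.g. ≥30% inhibition) tested in concentration–response up to 50 uM. DMSO baseline.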
In the case of `CC(C)O.CC(C)O.OCCN(CCO)CCO.OCCN(CCO)CCO.[Ti]`, the AC50 is 0.109 µM (active).

As to `CCCCCCCCCCCCc1cccc(S(=O)(=O)O)c1`, the AC50 was 25.2 µM (active).

Consider `Clc1cccc(Cl)c1Cl`, for which the result was inactive.

In the next assay the target is human NIMA (Never In Mitosis Gene A)-Related Kinase 2 (NEK2), NEK2 (gene 4751) (UniProt P51955). Kind of assay: NVS_ENZ_hNEK2: NovaScreen (NVS) Enzymatic Assay for human NIMA (Never In Mitosis Gene A)-Related Kinase 2 (NEK2) (AID 2283188). In outline:
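Cell-free NEK2 enzyme activity after 1 h exposure, read by fluorescence with electrophoretic mobility shift separating substrate and product. Primary screen in duplicate at 25 uM; actives then run as concentration series. Loss of signal versus DMSO scored.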
As to `CC(C)O.CC(C)O.OCCN(CCO)CCO.OCCN(CCO)CCO.[Ti]`, the AC50 is 17.5 µM (active).

Regarding `N#Cc1cccnc1`, the outcome was inactive.

`CCCCCCCCCCCCc1cccc(S(=O)(=O)O)c1`: the AC50 is 12.2 µM (active).

`Clc1cccc(Cl)c1Cl`: the call was inactive.
